Experimental findings from PubChem BioAssay (EPA / NIEHS) are described below.

The structures appear in SMILES notation. Inconclusive results are not listed. Calls of active or inactive are those of the source. The calls were made as follows, unless noted: active = hit-call score of the fitted dose curve at least 0.9, where 1 is the maximum; inactive = score below 0.9.

Test [1] has as its target Paired box protein Pax-6 (Homo sapiens) (UniProt P26367). Description: ATG_Pax6_CIS: Attagene CIS-FACTORIAL HepG2 Assay for human Paired Box 6 (PAX6) (AID 2282956). Particulars: HepG2 CIS-FACTORIAL PAX6 reporter transcription, RNA readout; actives raise or lower the signal. In short, it runs like this:
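DMSO-referenced bidirectional fits of reporter mRNA fluorescence; HepG2 with transient cis-promoter MRTUs, 24 h post-dose, RT-PCR plus capillary electrophoresis detection.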

Test [2] in a line: ATG_PXRE_CIS: Attagene CIS-FACTORIAL HepG2 Assay for human Pregnane X Receptor Element (PXRE) (AID 2282957). Particulars: HepG2 Attagene CIS-FACTORIAL PXRE reporter, mRNA; actives raise or lower the signal. The gist of the method:
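Fluorescent capillary electrophoresis of amplified reporter cDNA gave the signal, collected 24 h after dosing HepG2 cells that held transfected cis-element reporter constructs.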

A short description of test [3]: ATG_PPRE_CIS: Attagene CIS-FACTORIAL HepG2 Assay for human Peroxisome Proliferator-activated Response Element (PPRE) (AID 2282958). Particulars: HepG2 PPRE cis-element reporter, Attagene transcription factor profiling; actives raise or lower the signal. In short, it runs like this: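 After human HepG2 hepatoma cells were transiently transfected with cis-promoter reporter constructs, they were exposed to test chemicals for 24 hours. Reporter RNA was then reverse-transcribed, PCR-amplified, FAM-labeled, HpaI-digested and quantified by capillary electrophoresis.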

A short description of test [4]: ATG_RORE_CIS: Attagene CIS-FACTORIAL HepG2 Assay for human RAR-related Orphan Receptor Element (RORE) (AID 2282959). Particulars: HepG2 Attagene cis-factorial RORE reporter, mRNA; actives raise or lower the signal. The gist of the method:
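Measured here: transcript induction of a cis-regulated reporter in HepG2 cells transiently transfected via FuGene 6. After 24 h, RNA was processed by RT-PCR and fluorescent capillary electrophoresis; DMSO defined baseline activity.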

A short description of test [5]: ATG_Sox_CIS: Attagene CIS-FACTORIAL HepG2 Assay for human SRY-box transcription factor (SOX) (AID 2282960). Particulars: HepG2 Attagene cis-factorial SOX reporter, mRNA; actives raise or lower the signal. In short, it runs like this: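 Using transiently transfected HepG2 cells, reporter transcription driven by cis elements was assessed 24 h after dosing. Signal was fluorescence of capillary-separated RT-PCR products, with DMSO defining baseline activity.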

The nature of test [6]: ATG_SREBP_CIS: Attagene CIS-FACTORIAL HepG2 Assay for human Sterol Regulatory Element Binding (SREBP) (AID 2282962). Particulars: HepG2 Attagene cis-factorial SREBP reporter, mRNA; actives raise or lower the signal. In short, it runs like this:
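In this cis-format assay, HepG2 liver cells express reporters controlled by promoter elements responsive to native transcription factors. Exposure lasts 24 h; reporter mRNA fluorescence from capillary electrophoresis gives the signal, fitted bidirectionally against DMSO.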

For test [7], the target named is Signal transducer and activator of transcription 3 (Homo sapiens) (UniProt P40763). Nature of the test: ATG_STAT3_CIS: Attagene CIS-FACTORIAL HepG2 Assay for human Signal Transducer and Activator of Transcription 3 (STAT3) (AID 2282963). Particulars: HepG2, Attagene cis-factorial STAT3 reporter transcription; actives raise or lower the signal. The gist of the method:
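Uses human liver HepG2 transiently carrying cis-regulated reporter transcription units. Following 24 h dosing, reporter mRNA induction was detected by RT-PCR and capillary electrophoresis, analysed bidirectionally versus DMSO.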

Test [8] is described as follows: ATG_TA_CIS: Attagene CIS-FACTORIAL HepG2 Assay for human TA Basal Promoter (AID 2282964). Particulars: HepG2 Attagene CIS-factorial TA basal promoter reporter; actives raise or lower the signal. The gist of the method: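 Background-control readout: TA basal promoter reporter mRNA, fitted in both directions relative to DMSO. Measured by RT-PCR and capillary electrophoresis 24 hours after treating HepG2 human liver cells transiently carrying multiplexed cis-regulated reporter constructs.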

Test [9] can be described thus: ATG_TCF_b_cat_CIS: Attagene CIS-FACTORIAL HepG2 Assay for human T-Cell-Factor with beta-catenin (TCF/b-cat) (AID 2282965). To be noted: HepG2 TCF/beta-catenin cis-reporter transcription, actives raise or lower the signal. In short, it runs like this: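 In this cis-format system, transfected HepG2 cells report endogenous transcription factor activity. Readout after 24 h exposure is reporter transcript abundance from RT-PCR and capillary electrophoresis, analysed for gain or loss of signal versus DMSO.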

Test [10] in a line: ATG_TAL_CIS: Attagene CIS-FACTORIAL HepG2 Assay for human TAL Basal Promoter (AID 2282966).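 Also: background control endpoint measuring basal TAL promoter reporter mRNA not a specific factor.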 To be noted: HepG2 Attagene cis-factorial TAL promoter reporter; actives raise or lower the signal. The gist of the method:
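Transiently transfected HepG2 (cis-regulated reporter units), 24 h treatment, mRNA read by fluorescent CE after RT-PCR; bidirectional fit, DMSO baseline.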

A short description of test [11]: ATG_TGFb_CIS: Attagene CIS-FACTORIAL HepG2 Assay for human Transforming Growth Factor (TGF) (AID 2282967). Particulars: HepG2 Attagene CIS TGFb reporter, mRNA transcription; actives raise or lower the signal. In short, it runs like this:
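Endogenous TGFB1-linked transcription factor activity read as reporter mRNA via RT-PCR and capillary electrophoresis, 24 h after dosing transiently transfected HepG2 cells. Gain or loss of signal fitted relative to DMSO.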

Test [12] can be described thus: ATG_VDRE_CIS: Attagene CIS-FACTORIAL HepG2 Assay for human Vitamin D Receptor Element (VDRE) (AID 2282968). To be noted: HepG2 VDRE cis-reporter transcription, actives raise or lower the signal. The gist of the method:
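Transfected HepG2 reporter cells, chemical treatment 24 h. RNA isolated, cDNA amplified with reporter-specific primers, products analysed by capillary electrophoresis. Endpoint fitted in both directions versus DMSO.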

The target in test [13] is Nuclear receptor subfamily 1 group I member 3 (Homo sapiens) (UniProt Q14994). Nature of the test: ATG_CAR_TRANS: Attagene TRANS-FACTORIAL HepG2 Assay for human Constitutive Androstane Receptor (CAR) (AID 2282969; active = hit-call score of the fitted dose curve at least 0.9, where 1 is the maximum;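 also: activators raise reporter mRNA above DMSO so AC50 marks induction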). To be noted: HepG2 Attagene TRANS-FACTORIAL CAR reporter. In short, it runs like this: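 Steps: transient transfection of HepG2 with multiple GAL4-UAS reporter units; 24 h compound incubation; RNA isolation, RT-PCR, 6-FAM primer extension, HpaI digest; capillary electrophoresis. Gain-of-signal relative to DMSO negative control.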

Test [14] addresses Estrogen receptor (Homo sapiens) (UniProt P03372). Nature of the test: ATG_ERa_TRANS: Attagene TRANS-FACTORIAL HepG2 Assay for human Estrogen Receptor alpha (ERa) (AID 2282970; active = hit-call score of the fitted dose curve at least 0.9, where 1 is the maximum). To be noted: HepG2 Attagene TRANS ERa GAL4 reporter, mRNA. The gist of the method: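 One of 30 multiplexed endpoints from a HepG2 TRANS system, this one reports ERa-Gal4-driven reporter mRNA. Transcripts were quantified 24 hours post-dosing by fluorescent RT-PCR and capillary electrophoresis, with activity scored as induction over DMSO.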

The target of test [15] is X-box-binding protein 1 (Homo sapiens) (UniProt P17861). Description: ATG_Xbp1_CIS: Attagene CIS-FACTORIAL HepG2 Assay for human X-box Binding Protein 1 (XBP1) (AID 2282972). To be noted: HepG2 XBP1 cis-element reporter, Attagene multiplex; actives raise or lower the signal. The gist of the method: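 Changes in reporter transcript abundance, read by RT-PCR and capillary electrophoresis, reflect endogenous transcription factor activity. Transfected HepG2 cells received compound for 24 hours; DMSO defined baseline for bidirectional analysis.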

Test [16] is described as follows: ATG_GAL4_TRANS: Attagene TRANS-FACTORIAL HepG2 Assay for GAL4 (Internal Marker) (AID 2282976; active = hit-call score of the fitted dose curve at least 0.9, where 1 is the maximum). To be noted: HepG2 Attagene TRANS GAL4 internal marker reporter. The gist of the method:
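HepG2 cells transiently transfected with multiplexed GAL4-UAS reporter constructs were dosed for 24 h. Reporter mRNA was measured by RT-PCR, 6-FAM primer extension, HpaI digestion and capillary electrophoresis, and gain of signal was fitted relative to DMSO.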

The target in test [17] is Estrogen-related receptor gamma (Homo sapiens) (UniProt P62508). Description: ATG_ERRg_TRANS: Attagene TRANS-FACTORIAL HepG2 Assay for human Estrogen-Related Receptor gamma (ERRg) (AID 2282977; active = hit-call score of the fitted dose curve at least 0.9, where 1 is the maximum;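 also: hits increase reporter signal over DMSO so potencies reflect activators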). Particulars: HepG2 Attagene TRANS reporter, ERRg transactivation. In short, it runs like this:
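Readout: fluorescent reporter-mRNA fragments resolved by capillary electrophoresis after RT-PCR and HpaI cut. Cells: transiently transfected HepG2 carrying GAL4-UAS reporters driven by exogenous NR-Gal4 chimeras, dosed 24 h. Activity fitted upward relative to DMSO baseline.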

Test [18] can be described thus: ATG_M_19_TRANS: Attagene TRANS-FACTORIAL HepG2 Assay for M19 Transcription Factor (Internal Marker) (AID 2282974; active = hit-call score of the fitted dose curve at least 0.9, where 1 is the maximum). To be noted: HepG2 Attagene TRANS-FACTORIAL M19 internal marker reporter. The gist of the method:
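Gain-of-signal in reporter mRNA, relative to DMSO, was scored from capillary electrophoresis fluorescence. HepG2 cells carried transiently transfected multiple reporter transcription units and were incubated with test chemicals for 24 h.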

The target of test [19] is Transcription factor Sp1 (Homo sapiens) (UniProt P08047). Description: ATG_Sp1_CIS: Attagene CIS-FACTORIAL HepG2 Assay for human Specificity Protein 1 (Sp1) (AID 2282961). To be noted: HepG2 Sp1 cis-reporter transcription, actives raise or lower the signal. The gist of the method:
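After transient transfection of HepG2 cells with cis-promoter reporter units and 24 h chemical treatment, reporter transcripts were quantified by RT-PCR and capillary electrophoresis fluorescence. Gain- and loss-of-signal fitted against DMSO.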

What is called AC50 is the concentration at which the activity in the assay is half-maximal.

X-box-binding protein 1 (Homo sapiens), sequence (P17861 whole entry, looked up): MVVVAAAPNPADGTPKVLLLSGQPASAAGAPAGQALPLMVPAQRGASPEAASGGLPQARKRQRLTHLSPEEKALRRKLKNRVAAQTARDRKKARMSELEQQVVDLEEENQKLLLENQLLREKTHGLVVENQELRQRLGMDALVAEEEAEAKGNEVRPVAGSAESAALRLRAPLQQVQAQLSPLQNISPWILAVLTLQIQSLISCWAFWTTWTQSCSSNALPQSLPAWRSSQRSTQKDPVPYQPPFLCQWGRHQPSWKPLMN
Paired box protein Pax-6 (Homo sapiens), sequence (P26367 whole entry, looked up): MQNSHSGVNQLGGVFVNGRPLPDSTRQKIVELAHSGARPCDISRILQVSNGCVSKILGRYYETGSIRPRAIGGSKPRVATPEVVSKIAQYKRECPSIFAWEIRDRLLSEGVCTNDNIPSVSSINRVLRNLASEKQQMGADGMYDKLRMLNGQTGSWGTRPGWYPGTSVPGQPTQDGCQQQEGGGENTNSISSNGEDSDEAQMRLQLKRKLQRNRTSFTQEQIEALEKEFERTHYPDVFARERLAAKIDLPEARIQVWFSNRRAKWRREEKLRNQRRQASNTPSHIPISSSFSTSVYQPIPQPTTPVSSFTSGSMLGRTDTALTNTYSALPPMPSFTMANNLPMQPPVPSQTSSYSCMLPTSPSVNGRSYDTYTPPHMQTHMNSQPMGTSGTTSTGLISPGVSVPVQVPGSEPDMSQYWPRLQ
Estrogen receptor (Homo sapiens), sequence (P03372 whole entry, looked up, the tested form may be a part): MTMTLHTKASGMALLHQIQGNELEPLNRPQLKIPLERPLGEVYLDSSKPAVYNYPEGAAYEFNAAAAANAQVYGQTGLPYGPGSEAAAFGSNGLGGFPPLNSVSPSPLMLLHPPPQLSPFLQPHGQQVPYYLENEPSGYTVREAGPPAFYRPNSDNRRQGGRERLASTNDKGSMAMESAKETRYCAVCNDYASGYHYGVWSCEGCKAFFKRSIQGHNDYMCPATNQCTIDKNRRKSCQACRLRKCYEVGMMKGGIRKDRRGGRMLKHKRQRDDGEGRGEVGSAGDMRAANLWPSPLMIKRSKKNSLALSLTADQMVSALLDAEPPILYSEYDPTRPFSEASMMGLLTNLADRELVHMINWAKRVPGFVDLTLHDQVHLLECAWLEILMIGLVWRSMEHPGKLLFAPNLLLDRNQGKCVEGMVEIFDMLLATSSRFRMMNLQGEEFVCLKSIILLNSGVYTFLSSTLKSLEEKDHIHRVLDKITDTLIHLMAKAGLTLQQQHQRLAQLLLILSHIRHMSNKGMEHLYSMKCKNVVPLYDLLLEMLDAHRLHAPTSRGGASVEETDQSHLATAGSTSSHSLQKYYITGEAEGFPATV
Signal transducer and activator of transcription 3 (Homo sapiens), sequence (P40763 whole entry, looked up): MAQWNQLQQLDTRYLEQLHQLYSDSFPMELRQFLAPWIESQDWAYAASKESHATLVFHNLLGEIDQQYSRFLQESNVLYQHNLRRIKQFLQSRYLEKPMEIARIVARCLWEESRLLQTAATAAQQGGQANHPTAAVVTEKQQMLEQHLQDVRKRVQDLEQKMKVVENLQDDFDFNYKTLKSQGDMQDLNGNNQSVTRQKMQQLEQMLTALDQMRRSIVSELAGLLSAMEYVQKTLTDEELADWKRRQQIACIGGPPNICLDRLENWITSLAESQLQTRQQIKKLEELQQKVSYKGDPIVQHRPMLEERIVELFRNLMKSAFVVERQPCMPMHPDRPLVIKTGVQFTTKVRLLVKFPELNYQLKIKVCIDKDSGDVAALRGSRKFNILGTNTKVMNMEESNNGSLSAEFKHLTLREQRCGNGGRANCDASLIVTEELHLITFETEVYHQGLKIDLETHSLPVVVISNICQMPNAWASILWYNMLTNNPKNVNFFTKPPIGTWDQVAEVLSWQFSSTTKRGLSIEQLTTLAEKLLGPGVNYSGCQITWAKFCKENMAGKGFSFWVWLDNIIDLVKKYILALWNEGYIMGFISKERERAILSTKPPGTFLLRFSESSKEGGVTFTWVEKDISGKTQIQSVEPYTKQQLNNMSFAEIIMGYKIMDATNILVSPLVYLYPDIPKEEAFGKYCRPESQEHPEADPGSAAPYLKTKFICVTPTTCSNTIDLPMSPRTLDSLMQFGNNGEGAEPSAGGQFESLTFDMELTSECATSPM
Nuclear receptor subfamily 1 group I member 3 (Homo sapiens), sequence (Q14994 whole entry, looked up, the tested form may be a part): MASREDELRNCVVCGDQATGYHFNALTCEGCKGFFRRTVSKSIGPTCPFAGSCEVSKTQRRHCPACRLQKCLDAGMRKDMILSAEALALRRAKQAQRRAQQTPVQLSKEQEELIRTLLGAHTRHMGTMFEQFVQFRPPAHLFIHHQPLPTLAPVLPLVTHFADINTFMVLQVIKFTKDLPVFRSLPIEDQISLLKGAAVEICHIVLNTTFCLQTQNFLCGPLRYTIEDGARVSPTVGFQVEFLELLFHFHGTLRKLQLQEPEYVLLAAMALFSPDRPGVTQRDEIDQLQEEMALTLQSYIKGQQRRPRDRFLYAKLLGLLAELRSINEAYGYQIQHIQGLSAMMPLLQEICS
Estrogen-related receptor gamma (Homo sapiens), sequence (P62508 whole entry, looked up, the tested form may be a part): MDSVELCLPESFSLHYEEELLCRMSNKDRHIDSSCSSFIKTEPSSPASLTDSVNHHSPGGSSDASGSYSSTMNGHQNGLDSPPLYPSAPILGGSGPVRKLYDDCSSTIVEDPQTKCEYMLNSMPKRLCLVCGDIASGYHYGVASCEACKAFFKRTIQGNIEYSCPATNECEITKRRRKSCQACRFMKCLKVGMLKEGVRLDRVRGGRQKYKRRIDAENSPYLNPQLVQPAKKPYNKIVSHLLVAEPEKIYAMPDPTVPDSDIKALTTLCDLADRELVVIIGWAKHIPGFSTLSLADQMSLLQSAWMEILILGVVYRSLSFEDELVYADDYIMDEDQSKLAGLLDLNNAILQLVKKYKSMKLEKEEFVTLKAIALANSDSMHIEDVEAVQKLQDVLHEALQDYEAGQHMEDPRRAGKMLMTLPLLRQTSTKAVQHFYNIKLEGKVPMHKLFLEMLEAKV
Transcription factor Sp1 (Homo sapiens), sequence (P08047 whole entry, looked up): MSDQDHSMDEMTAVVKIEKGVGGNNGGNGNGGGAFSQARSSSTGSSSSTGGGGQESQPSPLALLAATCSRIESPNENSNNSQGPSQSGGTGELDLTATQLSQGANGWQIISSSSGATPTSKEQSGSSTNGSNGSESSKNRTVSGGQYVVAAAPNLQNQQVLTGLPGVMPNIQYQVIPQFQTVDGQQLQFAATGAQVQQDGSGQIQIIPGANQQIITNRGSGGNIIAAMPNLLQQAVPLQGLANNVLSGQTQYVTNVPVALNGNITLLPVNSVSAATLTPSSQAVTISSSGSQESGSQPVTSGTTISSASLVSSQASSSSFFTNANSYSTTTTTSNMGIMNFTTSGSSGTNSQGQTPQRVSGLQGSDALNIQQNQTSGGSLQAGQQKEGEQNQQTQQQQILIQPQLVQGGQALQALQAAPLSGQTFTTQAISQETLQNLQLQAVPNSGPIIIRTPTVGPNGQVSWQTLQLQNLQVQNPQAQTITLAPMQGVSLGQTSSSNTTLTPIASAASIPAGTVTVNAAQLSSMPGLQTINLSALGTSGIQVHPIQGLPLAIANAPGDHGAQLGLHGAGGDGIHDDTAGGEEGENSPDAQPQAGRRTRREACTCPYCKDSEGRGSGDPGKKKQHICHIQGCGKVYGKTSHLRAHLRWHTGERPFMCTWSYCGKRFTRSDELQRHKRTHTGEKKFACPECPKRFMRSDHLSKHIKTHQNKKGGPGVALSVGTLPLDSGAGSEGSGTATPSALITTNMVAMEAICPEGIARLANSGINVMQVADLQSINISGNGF

For the compound `C1=Cc2ccccc2C1`, the result in [1], in [3], in test [4], in test [5], in test [6] and in [7] was inactive. For the same compound, the compound was classed as inactive in [8], in test [9], in test [10], in test [11], in [12] and in [13]. The call in test [15], in test [16] and in test [17] was inactive. Also, the AC50 in test [2] is 9.16 µM (active); in test [14] it was 65.8 µM (active).

Take `O=C1Nc2ccccc2C1(c1ccc(O)cc1)c1ccc(O)cc1`: the concentration at half-maximal activity (AC50) was 70.7 µM (active) in test [1]; 63.9 µM (active) in test [5]; 27.2 µM (active) in [6]; 61.7 µM (active) in [8]; 40.9 µM (active) in test [9]; 17.8 µM (active) in [12]. The AC50 in test [15] is 48.8 µM (active). The outcome in test [2], in [3], in [4], in test [7], in test [10] and in test [11] was inactive.

Take `FC(F)=C(F)OC(F)(F)C(F)(F)C(F)(F)F`: the compound was called inactive in test [1], in test [2], in test [3], in test [4], in test [5] and in test [6]. Further, the outcome in test [7], in test [8], in test [9], in test [10], in [11] and in test [15] was inactive. Besides, the compound was classed as inactive in test [18] and in test [16].

Consider `CCC(=O)Oc1ccc(/C(CC)=C(\CC)c2ccc(OC(=O)CC)cc2)cc1`, for which the concentration at half-maximal activity (AC50) was 37.8 µM (active) in [1]; 2.95 µM (active) in [2]; 37.8 µM (active) in [5]; 23.4 µM (active) in test [19]; 38.2 µM (active) in test [8]; 26.4 µM (active) in test [9]. Also, the AC50 in [12] was 4.32 µM (active); in test [14], 0.54 µM (active); in test [15], 27.5 µM (active). The call in test [3], in test [4], in [7], in test [10] and in test [11] was inactive.

For the compound `O=C1c2ccccc2C(=O)C1c1nc2ccccc2c(Br)c1O`, the compound was classed as inactive in test [1], in test [3], in test [4], in test [5], in [6] and in test [7]. Further, the compound was called inactive in test [8], in test [9], in test [10], in [14], in [15] and in test [18]. Besides, the call in test [16] was inactive. Moreover, the figures for the AC50 in [2], in [11] and in [12] were 5.42 µM (active), 100 µM (active) and 17.2 µM (active), respectively.
